Experimental data reported in PubChem BioAssay AID1117359 (Southern Research Institute, 2015).
Hit rate of the full screen: of about 1,500 compounds, about 460 (31%) were called active. A selection follows. Potency and affinity values are given separately. A number with no mark means an inactive call.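 How the source made its calls: active means viability at or below 80% at any tested concentration, marking the compound as toxic; inactive means the rest.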

test: THP-1 cell cytotoxicity, dose response, cytotoxicity control for Vif-APOBEC3G degradation inhibitor project, THP-1 cells (AID 1117359); conditions: THP-1 viability, CellTiter-Glo luminescence, 72 h; series mostly up to 40 µM; viability: at the top concentration

Point of comparison: `CC1(C)Cc2nc3sc(C(=O)O)c(N)c3cc2CS1`, “viability” value 85.6%. Against it:
- O=c1oc2c(O)c(O)cc3c(=O)oc4c(O)c(O)cc1c4c23 — lower, 81.6%
- CN(Cc1ccccc1)C(=O)C1CCCN1S(=O)(=O)c1ccc2c(c1)n(C)c(=O)c(=O)n2C (stereo not given) — higher, 104%
- O=c1cc2oc3cc(O)c(O)cc3c(-c3ccccc3O)c-2cc1O — lower, 84.8%
- COCCn1c(SCC(=O)Nc2cc(C)on2)nc2cc(Cl)ccc2c1=O — higher, 95.7%
- CCCCS(=O)(=O)N1CCCC(C(=O)N2CCOCC2)C1 (stereo not given) — higher, 91.6%
- COc1ccc(S(=O)(=O)NNC(=O)c2sccc2-n2cccc2)cc1 — higher, 93.2%
- COc1ccc(NS(=O)(=O)c2cccc(C(=O)NNC(=O)c3cccn3C)c2)cc1 — higher, 96.1%
- Cc1ccc(C(=O)O)cc1-c1ccc(/C=C2/NC(=O)N(c3ccccc3)C2=O)o1 — higher, 104%
- COC(=O)C1C(O)=C(C=Nc2ccc(N)cc2)C(=O)CC1(C)C (stereo not given) — higher, 86.8%
- COc1ccc(/C(O)=C2/C(=O)C(=O)N(c3ccccn3)C2c2ccc(F)cc2)cc1 (stereo not given) — higher, 88.5%
- Cc1cc(O)c(C(C)C)cc1N=Cc1ccc([N+](=O)[O-])cc1 — higher, 86%
- COC(=O)C1=C(O)/C(=C/c2cccc(OC)c2O)N=C1C — higher, 119%
- O=[N+]([O-])/C(C(Cl)=C(Cl)Cl)=C(/NC1CC1)Sc1ccccc1 — lower, 80.3%
- CN1OC[C@@H]2CN(C(=O)C(C)(C)C)[C@H](c3cccc(Oc4ccccc4)c3)C[C@@H]21 — lower, 81.6%
- COc1ccc(C2CC(=O)Oc3cc(OC)ccc32)cc1 (stereo not given) — higher, 97%
- Cc1ccc(C(=O)C2=C(O)C(=O)N(c3ncccn3)C2c2ccc(F)cc2)o1 (stereo not given) — higher, 98.4%
- O=C(O)/C=C/c1ccc(S(=O)(=O)N2CCN(CCN3C(=O)C4C5C=CC(C5)C4C3=O)CC2)cc1 (stereo not given) — higher, 105%
- O=S(=O)(O)c1cccc2c(N=Nc3ccc(O)c4ncccc34)cccc12 — higher, 112%
- O=[N+]([O-])c1cc2ccccc2c(O)c1O — higher, 105%
- CN(CC(=O)Nc1ccccc1Cl)C(=O)Cn1cc(C(F)(F)F)cc(Cl)c1=O — higher, 98.7%
- Cc1[nH]c(=O)nc(NN=Cc2ccc(Cl)cc2)c1C(=O)Nc1ccc(Cl)cc1 — higher, 94.2%
- CC(=C/C(=O)O)/C=C/c1ccc(Cl)o1 — higher, 104%
- COc1ccccc1C(=O)Nc1ccc(-c2nnc(SCC(=O)O)n2C)cc1 — higher, 96.2%
- O=C(CSc1nnc(-c2ccco2)c(-c2ccco2)n1)Nc1ccccc1 — lower, 80.2%
- O=[N+]([O-])c1ccc(-c2c[nH]c(=S)[nH]2)cc1 — higher, 103%
- CCOc1ccc(/C=C2\NC(=S)NC2=O)cc1 — higher, 96.2%
- COc1ccc(-c2cc(-c3ccco3)[nH]c(=O)c2C#N)cc1 — higher, 101%
- CC1CCC/C(=C\Nc2ccc(C(=O)O)c(O)c2)C1=O (stereo not given) — higher, 107%
- CCNC(=O)COC(=O)c1cc(-c2ccco2)nc2ccccc12 — higher, 96.2%
- CN(C)[C@@H]1C(=O)C(C(=O)NCN2CCCC2)=C(O)[C@@]2(O)C(=O)C3=C(O)c4c(O)cccc4[C@@](C)(O)C3CC12 (stereo not given in full) — higher, 88.8%
- Cc1cc(/C=C2\SC(=S)NC2=O)c(C)n1C — lower, 83.5%
- COC(=O)Cc1ccc(NC(=S)NNC(=O)C2CC2)cc1 — higher, 94.8%
- O=c1[nH][nH]c(=O)c2nc(Nc3ccccc3)ncc12 — higher, 93.8%
- CCN(CC)c1ccc(C=Nc2ccc(N(C)C)cc2)c(O)c1 — higher, 92.7%
- Cc1ccccc1NC(=O)Cc1nc(COC(=O)Cc2ccccc2F)cs1 — higher, 110%
- CN(C)c1ccc(/C=C/C#N)cc1 — lower, 84.6%
- CCCc1cc(=O)[nH]c(SCC(=O)c2c(C)[nH]c3ccccc23)n1 — higher, 116%
- COc1ccc(NC(=O)CSc2nc3c(cc2C#N)CN(C)CC3)cc1 — lower, 81.2%
- COc1ccc(NC2=NC(C)(CO)CS2)cc1 (stereo not given) — higher, 105%
- COc1ccc(NC(=O)CCCSc2ccccc2)cc1 — higher, 110%
- CCOC(=O)/C(=C\c1ccccc1)NC(=O)c1ccccc1 — higher, 101%
- COc1ccc2cc(C3C(C#N)=C(N)OC(C)=C3C(C)=O)c(Cl)nc2c1 (stereo not given) — higher, 96.4%
- Cc1ccc(C2C(C#N)=C(N)Oc3c2oc(CO)cc3=O)o1 (stereo not given) — higher, 98.5%
- NS(=O)(=O)c1ccc(CCNC2CC(=O)N(Cc3ccccc3)C2=O)cc1 (stereo not given) — higher, 101%
- CN(Cc1cn(C)nc1-c1cccc(Cl)c1)Cc1nccn1C — higher, 97%
- Nc1cc(C(=O)O)ccc1N1CCCCC1 — lower, 83.3%
- Nc1ccc(N2CCN(CCCCN3C(=O)C4CCCN4C3=O)CC2)cc1 (stereo not given) — higher, 87.8%
- O=C(CN1C(=O)NC(c2ccc(F)cc2)C1=O)Nc1ccc2c(c1)OCCO2 (stereo not given) — higher, 103%
- COc1cccc(NC(=O)N2CCN(c3nnnn3-c3ccccc3)CC2)c1 — higher, 86.7%
- O=C(Cn1c(=O)oc2ccccc21)N1CCN(S(=O)(=O)c2ccccc2)CC1 — higher, 98.3%
- CC(C)(C)c1ccc(NC(=S)NCc2cccnc2)cc1 — higher, 103%
- O=S(=O)(c1ccc(OCC(O)CN2CCC(Cc3ccccc3)CC2)cc1)N1CCOCC1 (stereo not given) — higher, 91.8%
- N/C(=N\OC(=O)COc1ccc([N+](=O)[O-])cc1)c1cccnc1 — higher, 109%
- C/C(=N\NC(=O)c1cnccn1)c1ccc([N+](=O)[O-])cc1 — higher, 107%
- O=C1CC(Nc2ccc(N3CCOCC3)cc2)C(=O)N1Cc1ccccc1 (stereo not given) — higher, 111%
- Cc1cc(SCC2=NNC(=O)C2)c(Cl)cc1Cl — higher, 104%
- CC(C)Cc1nc2oc3c(NCC(C)O)ncnc3c2c2c1CCCC2 (stereo not given) — lower, 85.5%
- CCCCc1nc2sc3c(=O)[nH]cnc3c2c2c1CCCC2 — higher, 105%
- CCCCc1cc(C(=O)Cc2ccccn2)c(O)cc1O — higher, 90.9%
- COc1ccc(C(=O)OCC(=O)c2c(N)n(C)c(=O)n(C)c2=O)cc1OC — higher, 87.8%
- NC(=O)C1Cc2ccccc2CN1C(=O)c1nn(Cc2ccccc2)c(=O)c2ccccc12 (stereo not given) — higher, 97.3%
- Cc1cccc2nc(C(=O)Nc3cccc(C(=O)NC4CC4)c3)cn12 — higher, 96.1%
- Cc1onc(-c2ccccc2)c1CNC(=O)C1COc2ccccc2O1 (stereo not given) — lower, 81%
- O=C(O)Cc1ccc(N=Nc2c(O)c(C(=O)O)cc3ccccc23)cc1 — higher, 120%
- Nc1cccc2cc(S(=O)(=O)O)ccc12 — higher, 104%
- O=C1CC(N2CCOCC2)C(=O)N1c1ccc(Cl)cc1 (stereo not given) — higher, 95.9%
- O=C(O)c1ccc2c(c1)C1C=CCC1C(c1ccncc1)N2 (stereo not given) — higher, 95.9%
- S=C1NC2(CCCCCC2)N=C1c1ccccc1 — higher, 124%
- CC(NC(=O)c1ccco1)C1CCCO1 (stereo not given) — higher, 106%
- S=c1[nH]nc(Cn2nnc3ccccc32)n1-c1ccccc1 — higher, 96.5%
- COc1cc(/C=C(\CC(=O)O)c2nc3ccccc3s2)cc(OC)c1O — lower, 81.9%
- COc1cc(/C=N/NC(=O)c2ccc(NS(=O)(=O)c3cccs3)cc2)cc(OC)c1O — higher, 93.2%
- COc1ccccc1/C=C/C=C1N=C(/C=C/c2ccc(Cl)cc2)OC/1=O — higher, 87.7%
- C/C=C/c1ccc(OCC(=O)N2CCc3cc(OC)c(OC)cc3C2)c(OC)c1 — higher, 87.1%
- CCc1ccccc1NC(=O)N1CCc2ccccc21 — higher, 88.4%
- CCN1CNC(=S)N(CCc2ccccc2)C1 — higher, 102%
- Cc1cc(C)n2nc(C(=O)OCC(=O)N(C)CC(=O)Nc3ccc(F)cc3)nc2n1 — lower, 84.1%
- CCN1CCN(C(=O)CN(C)S(=O)(=O)c2ccc(OC)c(C)c2)CC1 — higher, 87.7%
- CCOC(=O)CNC(=O)Cn1cnc2c(nnn2-c2ccc(F)cc2)c1=O — higher, 97.2%
- COC/C=C/C1=CC2=CC(=O)C(C)(OC(=O)C3CCCC3)C(=O)C2=CO1 (stereo not given) — higher, 100%
- Clc1ccccc1N=Nc1ccccn1 — higher, 89.9%
- COc1cc(OC)c2c(c1O)OC(c1ccccc1)CC2=O (stereo not given) — higher, 105%
- CCOC(=O)C1CCCC12Nc1cccc3cccc(c13)N2 (stereo not given) — lower, 84.6%
- Cc1noc(C)c1COc1ccc(C(=O)OCC(=O)N2c3ccccc3NC(=O)C2(C)C)cc1 — higher, 102%
- CCOc1ccc(NC(=O)C2CCCN(S(=O)(=O)c3c(C)nn(C)c3C)C2)cc1 (stereo not given) — higher, 93%
- CC(=O)c1sc(C(=O)O)c(-c2ccco2)c1-c1ccco1 — higher, 115%
- Cc1cc(CN2C(=O)c3ccccc3C2=O)cc(N2CCOCC2)c1 — lower, 84%
- O=C(CCN1C(=O)c2ccccc2C1=O)NCc1ccco1 — higher, 108%
- CCCC(=O)C1=C(N(C)c2ccccc2)CC(C)(C)CC1=O — higher, 99.3%
- O=C(Nc1cccnc1)c1sc(Nc2ccccc2F)nc1-c1ccccc1 — higher, 89%
- O=C(COc1ccccc1Cl)c1ccc[nH]1 — higher, 94.5%
- C/C(=N\n1c(C)nc2ccccc2c1=O)c1ccc(C)o1 — higher, 108%
- COC(=O)C1=C(C)N(Cc2ccccc2)C(=O)/C1=C\c1ccco1 — higher, 90.4%
- O=C1/C(=C\c2ccco2)NC(=S)N1c1ccccc1 — higher, 91.4%
- O=C1NN(c2cccc(Br)c2)C(=O)/C1=C\c1ccccc1 — higher, 93.1%
- COc1ccc(N=C2NC(=O)/C(=C\C=C\c3ccco3)S2)cc1 — higher, 101%
- O=C(O)c1cc(N2N=C(C(F)(F)F)/C(=C/C=C/c3ccco3)C2=O)ccc1Cl — higher, 99.9%
- O=C(O)C(Cc1ccccc1)N1C(=O)/C(=C/C=C/c2ccco2)SC1=S (stereo not given) — higher, 106%
- O=C(Nc1ccc(Cl)cc1)Nc1ccc(N2CCC(C(F)(F)F)CC2)nc1 — higher, 97.4%
- CC1CC(C)CN(C(=O)CSCC(=O)O)C1 (stereo not given) — higher, 96.8%
- Cn1c(C(=O)N[C@@H](C(=O)O)c2ccccc2)cc2cc(Cl)ccc21 — higher, 98.7%
- C#Cc1ccc([C@H]2C=C(C(=O)N3CCOCC3)O[C@@H](OCc3ccc(CO)cc3)C2)cc1 — higher, 98.9%
- Cc1cc(=O)n2nc(N3CCCC(C(=O)NC4CCC(C)CC4)C3)sc2n1 (stereo not given) — higher, 91.6%
- O=C(O)Cc1cccc(=O)c(O)c1C(=O)O — higher, 92.9%
- COc1cc(NC(=O)c2noc3c2CCC3)c(OC)cc1Cl — lower, 85.2%
- CCOC(=O)C(=O)NCc1ccc(/C=C2/N=C(C)C(C(=O)OCC)=C2O)o1 — higher, 101%
- CN(C)c1nc(OCCNC(=O)COc2ccc(Cl)cc2Cl)nc(N2CCOCC2)n1 — higher, 95.2%
- CC(=O)c1ccc(-c2nnc(CCC(=O)N(C)Cc3c(C)nc4ccccn34)o2)s1 — higher, 104%
- CC(=O)Nc1nnc(-c2c(-c3c(Cl)cccc3Cl)noc2C)o1 — higher, 95.8%
